Measured values: PubChem BioAssay (NCATS)
Records with an inconclusive call do not appear. Activity calls are given as the source filed them. The call rests on the fitted dose curve; in most records, active means well fitted cell-killing curve with a large enough effect; inconclusive means small, poorly fitted or top-dose-only effect, or effect the other way; inactive means no such curve, though single readings can be large or run the other way.

How the values were obtained:
[1] = Quantitative High-Throughput drug screen in 47 multiple myeloma cell lines against the NCATS MIPE library collection: KMS11_JCRBsus cell viability assay (AID 1919873); further: nearly all actives have a fitted effect of over 50% in size
Procedure, shortened: (§1)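 500 cells/well; MIPE 4.0 drugs pin-transferred; 48 h, 37C, 5% CO2. CellTiter-Glo, 5 min RT, luminescence. Controls: DMSO 100%, media 0%.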

[2] = Quantitative High-Throughput drug screen in 47 multiple myeloma cell lines against the NCATS MIPE library collection: KMS28BM_JCRB cell viability assay (AID 1919874); further: nearly all actives have a fitted effect of over 35% in size
Procedure, shortened: as §1
Potency means the concentration at half of the fitted maximal effect.

SMILES | Potency [1] | Potency [2]
CCCNS(=O)(=O)Nc1ncnc(OCCOc2ncc(Br)cn2)c1-c1ccc(Br)cc1 | inactive | inactive
COc1cc2c(Nc3ccc(Cl)c(Cl)c3F)ncnc2cc1OCC1C[C@@H]2CN(C)C[C@H]2C1 | 5.9 µM (active) | 8.33 µM (active)
CON=C(C(=O)N[C@@H]1C(=O)N2C(C(=O)O)=C(Cn3ccc(=N)n3CCO)CS[C@H]12)c1csc(N)n1 | inactive | inactive
C=CC(=O)Nc1cc(NC(=O)c2ccc(C)c(NC(=O)c3ccno3)c2)cc(C(F)(F)F)c1 | 11.8 µM (active) | 20.9 µM (active)
C[C@H](NCc1ccc(OCc2cccc(F)c2)cc1)C(N)=O | 7.43 µM (active) | 5.9 µM (active)
N#Cc1ccc(COC[C@H]2O[C@@H](n3c(NCc4ccc(Cl)c(Cl)c4)nc4c(N)ncnc43)[C@@H](O)[C@@H]2O)cc1 | 5.26 µM (active) | 5.9 µM (active)
c1cncc(CN2CCC(n3ncc4c(N5CCOCC5)nc(-c5ccc6[nH]ccc6c5)nc43)CC2)c1 | 0.59 µM (active) | 11.8 µM (active)
C[C@H](O)[C@@H]1C(=O)N2C(C(=O)O)=C(S[C@@H]3CN[C@H](CNS(N)(=O)=O)C3)[C@@H](C)[C@@H]12 | inactive | inactive
COc1ccc(CCC(=O)c2c(O)cc(O[C@@H]3O[C@H](CO)[C@@H](O)[C@H](O)[C@@H]3O[C@@H]3O[C@@H](C)[C@H](O)[C@@H](O)[C@@H]3O)cc2O)cc1O | inactive | inactive
